Results: PubChem BioAssay (NCI)
Compounds without any hit were thinned out: in the full panel of roughly 83,000, 20% have a hit.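 Negative percent growth values reflect cell death: -40 means 40% of the cells present at the start died, and -100 means all died.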 Values without a mark were called inactive. Activity calls are given as the source filed them. Rule for the calls: active = growth percent below 10; inactive = the rest.

tested on: T-47D breast; experiment: NCI-60 one-dose screen, 48 h (100 = growth as untreated, 0 = no growth, -100 = all killed); settings: 10 µM

| Structure (SMILES) | growth |
| --- | --- |
| O=C(COc1ccc(-c2nc3ccccc3[nH]2)cc1)N=Nc1c(O)[nH]c2ccccc12 | 59% |
| C[C@]12CC[C@H]3[C@@H](CC=C4C[C@@H](O)CC[C@@]43C)[C@@H]1CC[C@@H]2C(=O)C/C=N/O | 77.2% |
| COc1ccc(N2CCN(c3nc(-c4ccccc4)c(C#N)c(=O)[nH]3)CC2)cc1 | 85.7% |
| CCCCCCCCCCCC(=O)NCCCN(C)C | 84.8% |
| COc1cccc(-c2nnc(COc3ccc(-c4nc5ccccc5[nH]4)cc3OC)o2)c1 | 73.6% |
| N/C(=N\O)c1cn(C2OC(CO)C(O)C2O)c2ncnc(N)c12 (stereo not drawn) | -7.04% (active) |
| Nc1ccc(C2=CC(c3ccc(Cl)cc3)N3C=CSC3=N2)cc1 (stereo not drawn) | -11% (active) |
| O=[N+]([O-])c1cc2ncccc2c2ncccc12 | 74.6% |
| O=C(CCc1ccccc1)N1CCN(C(=O)CCc2ccccc2)CC1 | 108% |
| COc1ccc(CCc2nc3cc(-c4c(C)noc4C)ccc3n2CCN2CCOCC2)cc1 | 28.2% |
| CCOC(=O)C(=O)Cc1cccnn1 | 122% |
| FC(F)(F)c1ccc(-c2nc(-c3nc4cc(Cl)c(Cl)cc4[nH]3)c3ccccn23)cc1 | 61.6% |
| COc1cc(CSc2nc3ccc(C)cc3c(=O)n2-c2ccccc2)cc(OC)c1OC | 28.2% |
| CC(C)C[C@H](NC(=O)Cn1ccc2ccccc2c1=O)B(O)O | 39.6% |
| CCCCC(=O)N(c1ccc(Nc2c3ccccc3nc3cc([N+](=O)[O-])ccc23)cc1)S(C)(=O)=O | 15.1% |
| N#Cc1ncc(-c2cc(F)ccc2F)c(NC2CCCCCC2)n1 | 69.5% |
| Cc1nnc2c3nnc(-c4ccc(Cl)cc4)n3c3ccccc3n12 | 105% |
| O=CNc1c(Cl)cc2c(c1Cl)Cc1cc([N+](=O)[O-])ccc1-2 | 30.6% |
| O=C(Nc1ccc(OS(=O)(=O)Cc2ccccc2)cc1)C12CC3CC(CC(C3)C1)C2 | 51.3% |

| Structure (SMILES) | growth |
| --- | --- |
| COc1cc(CSc2nc3ccc(C)cc3c(=O)n2Cc2ccccc2)cc(OC)c1OC | 34.1% |
| CC(=O)[C@H]1CC[C@H]2[C@@H]3CC[C@@H]4CC=C(C=O)C[C@]4(C)[C@H]3CC[C@]12C | 85.6% |
| O=[N+]([O-])c1ccc(Br)o1 | 91.3% |
| CCc1nn2c(-c3cc(OC)c(OC)c(OC)c3)c(-c3cc(OC)c(OC)c(OC)c3)nc2s1 | 81.4% |
| N#Cc1c2c([nH]c(=O)c1C(N)=O)CCCCC2 | 79.2% |
| COC(=O)[C@]12CC[C@@H](C)[C@H](C)[C@@H]1C1=CC[C@@H]3[C@@]4(C)CC(=O)[C@H](O)[C@@]5(C)COC(=C45)C[C@@]3(C)[C@]1(C)CC2 | -37.3% (active) |
| C=CCNCCCN1C(=O)c2ccc3c4c(ccc(c24)C1=O)C(=O)N(CCCNCC=C)C3=O | -48.6% (active) |
| COc1ccc(Cn2cc3c(c2-c2cc(OC)c(OC)c(OC)c2)CCc2cnoc2-3)cc1N | 43.4% |
| Cc1ccc2nc(-c3ccc(OCC(=O)N=Nc4c(O)[nH]c5ccccc45)cc3)[nH]c2c1 | 38.4% |
| COc1cc(OC)cc(-c2n/c(=C\c3c(O)[nH]c4ccc(OC)cc34)cc3c2=Nc2ccccc2-3)c1 | 109% |
| O=c1ccc2nc(-c3ccccc3)nn(-c3ccccc3)c-2c1 | -36.5% (active) |
| NS(=O)(=O)c1ccc(N2N=C(c3ccc(-c4ccccc4)cc3)CC2c2ccc(Cl)cc2)cc1 (stereo not drawn) | 74.6% |
| O=C(NC1CCCC1)c1ccc(N2CCC(NCc3cccc(C(F)(F)F)c3)CC2)cc1 | 83.2% |
| COc1cc(OC)cc(-c2ccc(-c3ccc(C(=N)N)cn3)o2)c1 | -56.9% (active) |
| COc1ccc(-c2oncc2-c2cc(OC)c3c(c2)OCO3)cc1 | 34.7% |
| COc1cc2ccnc(C=O)c2cc1OC | 60.7% |
| N#Cc1ccc(-n2cnc(NC(=O)[C@H]3CCN(C#N)C3)c2)cc1 | -9.28% (active) |
| Oc1ccccc1-c1nnc(Cn2c(Cc3cccc4ccccc34)nc3ccccc32)o1 | 89.6% |
| Fc1ccc(Nc2ccnc(N3CCN(c4ccnc5cc(Cl)ccc45)CC3)n2)cc1 | -0.414% (active) |
